Calls of active or inactive are those of the source. Rule as the data show it: active = fold change mostly below about -2 (no sharp cut-off); inactive = mostly above about -1.8.
Assay: TERT promoter activity modulators, primary screen, cell-based, luciferase reporter, human (AID 1259240)
Conditions: A2780 TERT promoter luciferase reporter, 16 h; at 20 µM, fold versus average of vehicle-only wells unless noted

Question: For `Cc1cc(Cl)cc2c1NC(c1cccnc1)C1CC=CC21` (centres undefined), which fold change is on record?
Answer: -2.25 (active)

Question: Which outcome does the source give for `Clc1ccc(Cl)c2c1NC(c1cccnc1)C1CC=CC21` (centres undefined) here?
Answer: inactive

Question: Which fold change does the source give for `Cc1nnc2ccc(N3CCN(C)CC3)nn12` here?
Answer: -1.19 [at 20 µM] (inactive)

Question: Which fold change does the source give for `Cc1oc(-c2ccccc2F)nc1CN1C(=O)CN=C(c2ccccc2)c2ccccc21` here?
Answer: -1.14 (inactive)

Question: For `CCOC(=O)C1CC2CCCN2C12C(=O)N(Cc1ccccc1)c1ccccc12` (centres undefined), which fold change is on record?
Answer: -1.82 [at 20 µM] (inactive)

Question: For `CC1N=C(c2ccccc2F)c2cc(Cl)ccc2N(Cc2cc(=O)n3ccccc3n2)C1=O` (centres undefined), which fold change is on record?
Answer: -1.26 (inactive)

Question: Which fold change does the source give for `N#Cc1cnn2c(C(F)(F)F)cc(-c3cccs3)nc12` here?
Answer: 1.09 (inactive)

Question: With `CCN1CCN(c2ccc3nncn3n2)CC1` as the compound, how does the fold change read?
Answer: -1.39 (inactive)

Question: With `CC12CC(c3ccccc3O1)C(C(=O)OCc1ccccc1)C(=O)N2` (centres undefined) as the compound, how does the fold change read?
Answer: -2.11 [at 20 µM] (active)

Source: PubChem BioAssay AID1259240 (Keith Lab, Institute of Cancer Science, University of …, 2017)
